Bioassay records (PubChem BioAssay)
Rows were chosen to be rich in hits. Some 1.5% of all compounds tested hit in one or more screens of this group.
Nrf2 ARE act = qHTS of Nrf2 Activators; AID 624171, 2012; AREc32 ARE-luciferase reporter (MCF7-derived line), luminescence, 24 h; 0.31% of 410,000 active; Potency, µM (titrated, usually from 46.1 µM), inactives show at the top dose activation, actives largely listed as activators; note: potency is the fitted concentration of half-maximal effect; % of control where 0% means no effect; nearly all actives have a fitted effect of over 65% in size
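AREc32 cells carrying an ARE-driven firefly luciferase reporter were seeded at 1000 cells/well in OPTI-MEM with 5% FBS, then exposed to compound for 24 hr at 37 deg C. Luminescence was read with Steady-Glo after 30 min at RT.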
uPA generation = qHTS for Inhibitors of Cell Surface uPA Generation | 0.31% of 330,000 active | Potency, µM (top dose mostly 38.3 µM), for inactives: top-dose activity change, negative = inhibition, hits mostly inhibitors | cell surface uPA generation assay, qHTS; active = well fitted inhibition curve with a large enough effect; inconclusive = small, poorly fitted or top-dose-only effect; inactive = no such curve, though single readings can be large or run the other way; tested in mouse RAW 264.7 cells; note: potency is the fitted concentration of half-maximal effect; % is set by controls: 0 for no effect and ±100 for the full control effect; nearly all actives have a fitted effect of over 55% in size
12-LOX inh = Primary qHTS assay for inhibitors of human arachidonate 12S-lipoxygenase (ALOX12): Round 2 | purified 12hLO, xylenol orange hydroperoxide absorbance | Potency, µM (doses to about 108 µM), for inactives: top-dose activity change, negative = inhibition, actives largely listed as inhibitors | 1.1% of 580,000 active | AID 1671190, 2021; note: potency is the fitted concentration of half-maximal effect; % is set by controls: 0 for no effect and ±100 for the full control effect
Target sequence (P18054 whole entry, looked up): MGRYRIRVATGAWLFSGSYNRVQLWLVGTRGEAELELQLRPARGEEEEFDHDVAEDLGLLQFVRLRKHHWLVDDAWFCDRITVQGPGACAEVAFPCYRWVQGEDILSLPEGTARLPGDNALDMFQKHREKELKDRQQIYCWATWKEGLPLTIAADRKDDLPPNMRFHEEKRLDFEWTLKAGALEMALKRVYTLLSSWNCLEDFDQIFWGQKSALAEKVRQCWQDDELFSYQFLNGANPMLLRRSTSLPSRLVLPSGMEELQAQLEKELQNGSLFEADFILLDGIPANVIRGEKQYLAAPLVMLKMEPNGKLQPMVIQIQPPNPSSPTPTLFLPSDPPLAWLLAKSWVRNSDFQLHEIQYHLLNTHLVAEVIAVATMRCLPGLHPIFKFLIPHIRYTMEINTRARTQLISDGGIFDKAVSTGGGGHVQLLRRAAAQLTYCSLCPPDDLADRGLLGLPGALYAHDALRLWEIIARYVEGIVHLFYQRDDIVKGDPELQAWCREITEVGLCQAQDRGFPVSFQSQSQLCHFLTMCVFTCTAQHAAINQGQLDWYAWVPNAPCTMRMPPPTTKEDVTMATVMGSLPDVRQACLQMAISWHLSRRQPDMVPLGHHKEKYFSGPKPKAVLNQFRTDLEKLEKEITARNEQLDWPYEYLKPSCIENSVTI
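Hydroperoxide product was detected by ferrous iron/xylenol orange as the 573 to 405 nm absorbance ratio. Arachidonic acid at 40 uM (final) was turned over for 30 min at room temperature by 150 nM human 12hLO, pH 7.0 Hepes buffer, after 15 min compound preincubation.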
a7 integrin act = qHTS for Activators of Integrin-Mediated Alleviation for Muscular Dystrophy | alpha7betagal myoblasts, beta-gal FDG fluorescence, 48 h | Potency, µM (top dose mostly 38.3 µM), for the others: top-dose activation, most hits filed as activators | 0.064% of 350,000 active;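 note: potency is the fitted concentration of half-maximal effect; 100% = response of the positive control SU9516; nearly all actives have a fitted effect of over 60% in size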
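alpha7betagal+/- myoblasts (passage 13, 250/well) treated 48 h at 37C with compounds at 1:260 dilution of DMSO stock. Lysed, then beta-galactosidase activity read as FDG fluorescence (ex 480/em 540) after 30 min, with pre-read for autofluorescence.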
IL2 activator = qHTS of IL-2 Activators; IL-2 activation reporter assay, cell-based qHTS; stimulated with anti-CD3/CD4/CD28 beads; in transgenic mouse T cells; activation, % (series mostly up to about 46 µM); 0.065% of 360,000 active; in the data active = activation above about 50%; inconclusive = mostly about 30% to 49%; note: 0% is about no effect
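Unstimulated transgenic mouse T cells, 750 per well, received compound and, after 60 minutes, anti-CD3/anti-CD4 bead plus anti-CD28 stimulation. EGFP and DsRed were quantified after 18 hours.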
An asterisk follows results filed as active; ? = inconclusive; · = not tested or not shown; ! = not confirmed by another sample; [ ] = another dose, or the depositor's remark. Unless noted, calls come from the whole dose curve; as a rule, active = well fitted curve in the direction sought with a large enough effect; inconclusive = small, poorly fitted or top-dose-only effect, or another doubt; inactive = no such curve, though single readings can be large; an effect the other way counts as inactive or inconclusive.

SMILES | Nrf2 ARE act | uPA generation | 12-LOX inh | a7 integrin act | IL2 activator
O=c1c2ccccc2nc(/C=C/c2ccccc2)n1-c1ccccc1F | 4.2% | · | -13.2% | · | ·
C[C@]12CC[C@@H]3c4ccc(O)c(O)c4CC[C@H]3[C@@H]1CC[C@@H]2O | ? | ? | 5.01µM* | · | 0.7
Cc1cc(/C=C2\C(=O)NC(=O)N(c3ccc(Cl)cc3)C2=O)c(C)n1-c1sc2c(c1C#N)CCCC2 | 8.7% | 17.3% | 11.2µM* | 10.2% | -1.8
C[C@H](NC(=O)c1[nH]cnc1C(=O)Nc1ccc(Cl)cc1)c1ccccc1 | 0.4% | -26.6% | 44.7µM* | -32.7% | 0.2
CC(=O)O[C@@]12CO[C@@H]1C[C@H](O)[C@@]1(C)C(=O)[C@H](O)C3=C(C)[C@@H](OC(=O)[C@H](O)[C@@H](NC(=O)c4ccccc4)c4ccccc4)C[C@@](O)([C@@H](OC(=O)c4ccccc4)C12)C3(C)C (stereo partly drawn) | -1.9% | 0.447µM* | 64.7% | -46.3% | 2.0
CCOc1ccc(N2C(=O)/C(=C/c3ccc(C)o3)C(=O)NC2=S)cc1 | 3.0% | -8.1% | ? | -18.5% | -0.1
Cc1ccc(OCCn2cccc2/C=C2/C(=O)NC(=O)N(Cc3ccco3)C2=O)cc1 | 9.9% | -3.7% | 35.5µM* | -29.4% | -0.7
COc1cccc(CC(=O)N2CCN(CC(=O)NC(C)(C)C)CC2)c1 | · | · | 12.5% | · | ·
COc1cc2c(cc1OCc1ccccc1)NC(=O)C21CCN(c2ccnc(C)n2)CC1 | · | · | 4.5%[176 µM] | · | ·
O=C1CC(=O)N(Cc2ccccc2)C(=S)N1 | 0.1% | 0.9% | 25.1µM* | -13.9% | 0.8
Cc1nc(-c2ccccc2Br)cc([C@H]2CN3CC[C@H]2C[C@@H]3CNC(=O)c2cccs2)n1 | · | · | 35.5µM* | · | ·
CNc1ccc2nc3ccccc3[n+](C)c2c1 | -0.2% | 4.47µM* | 56.1% | -15.1% | -5.9
Cc1cccc(N2C(=O)NC(=O)/C(=C/c3ccc([N+](=O)[O-])o3)C2=O)c1 | 7.4% | 1.2% | · | 3.2% | 0.5
Cc1c(C(c2ccc(F)cc2)c2c(O)c3ccccc3oc2=O)c(=O)n(-c2ccccc2)n1C (stereo not drawn) | -1.0% | 0.9% | ? | 36.2% | -1.9
Cn1cccc1/C=C1\C(=O)NC(=O)N(Cc2ccco2)C1=O | -0.9% | ? | ? | 28.5% | 9.0
CC1=Nc2ccccc2/C1=C/c1c(O)[nH]c(=O)[nH]c1=O | 4.3% | -13.2% | 28.2µM* | -32.4% | 0.2
COc1ccc(Cc2c(O)[nH]c(=S)[nH]c2=O)cc1 | -0.1% | 3.9% | 28.2µM* | 14.9% | -0.1
CC(=O)N1C2CCC1CN(C(C)C)C2 | · | · | 12.3%[12.5 µM] | · | ·
N#Cc1cn(C2OC(CO)C(O)C2O)c2ncnc(N)c12 (stereo not drawn) | -1.4% | -6.0% | -26.4% | ? | -0.7
C[C@H]1CCC/C=C/C2C[C@H](O)CC2[C@H](O)/C=C/C(=O)O1 (stereo partly drawn) | 4.3% | 0.316µM* | · | · | -0.7
COC(=O)N1CCC2(C1)N=C(c1cccnc1)C(=O)N2 (stereo not drawn) | · | · | 37.7%[176 µM] | · | ·
Clc1ccc(C(c2ccc(Cl)cc2)n2cc[n+](CC(OCc3ccc(Cl)cc3Cl)c3ccc(Cl)cc3Cl)c2)cc1 (stereo not drawn) | -3.0% | ? | 38.5µM*! | · | -0.8
O=C(Nc1ccc(Cl)cc1)O/N=C(\c1ccccc1)c1ccccn1 | -0.4% | -5.9% | 4.0% | 3.1% | 0.0
Cc1nn(-c2ccccc2)c2c1C(c1cnn(C)c1C)SCC(=O)N2 (stereo not drawn) | · | · | 27.2% | · | ·
CCOC(=O)[C@]12Cc3ccc(C)cc3[C@H]1N(C1CCCCC1)C(=O)c1cc(OC)ccc12 | -4.1% | · | 56.2µM* | · | -0.9
SMILES | Nrf2 ARE act | uPA generation | 12-LOX inh | a7 integrin act | IL2 activator
Cn1cc(C(=O)NCC(=O)NC(C)(C)C)c2ccccc21 | · | · | 12.0% | · | ·
C/C(=C\c1ccc(N(C)C)cc1)[N+](=O)[O-] | ? | · | 6.8% | -69.0% | -5.0
CN1CCN(c2ccc(C#N)cn2)CC1 | · | · | 23.3% | · | ·
CCN(CC)CCOC(=O)C(O)(c1ccccc1)c1ccccc1 | 0.1% | -1.2% | -18.1% | · | -0.3
CC(C)c1ccc(C(c2c(O)c3ccccc3oc2=O)c2c(O)c3ccccc3oc2=O)cc1 | -1.0% | · | 7.08µM* | -15.6% | -1.8
CCOCC(=O)N1CCC2(CC1)c1nccn1-c1ccccc1CN2C | · | · | 49.9% | · | ·
CC=C(C)C(=O)N[C@@H](c1ccccc1)[C@@H](O)C(=O)O[C@H]1C[C@@]2(O)[C@@H](OC(=O)c3ccccc3)[C@@H]3[C@]4(OC(C)=O)CO[C@@H]4C[C@H](O)[C@@]3(C)C(=O)[C@H](OC(C)=O)C(=C1C)C2(C)C | · | · | -4.9%[57.4 µM] | · | ·
COc1ccc(C(=O)N2CCC3(CC2)c2nccn2-c2ccccc2CN3C)cc1OC | · | · | 29.9% | · | ·
O=P(Nc1ccccc1)(Oc1ccccc1)Oc1ccccc1 | -0.5% | 28.0% | 1.8% | 0.7% | 0.1
CN(C)Cc1ccccc1-c1ccc2n(c1=O)C[C@H]1C[C@@H]2CN(C(=O)c2cccs2)C1 | · | · | 1.6%[176 µM] | · | ·
CN(C)c1ccc2c(c1)N=C(c1ccco1)OP2(=S)N1CCOCC1 (stereo not drawn) | 13.4% | -6.9% | 20µM* | 18.8% | -1.8
CC(=O)O[C@H]1C[C@H](O[C@H]2[C@@H](O)C[C@H](O[C@@H]3[C@@H](O)C[C@H](O[C@H]4CC[C@@]5(C)[C@H](CC[C@@H]6[C@H]5C[C@@H](O)[C@]5(C)[C@@H](C7=CC(=O)OC7)CC[C@]65O)C4)O[C@@H]3C)O[C@@H]2C)O[C@H](C)[C@H]1O[C@@H]1O[C@H](CO)[C@@H](O)[C@H](O)[C@@H]1O | · | · | 12.8% | · | ·
O=C1NC(=O)N(Cc2ccccc2)C(=O)/C1=C\C=C\c1ccco1 | ? | -11.2% | 39.8µM* | -21.9% | -0.4
Cc1ccccc1-n1c(/C=C/c2ccc(N(C)C)cc2)nc2ccccc2c1=O | 4.2% | · | -8.0% | · | ·
COc1cc(/C=C2\C(=O)NC(=O)N(c3ccccc3)C2=O)cc(OC)c1O | 0.2% | · | ? | ? | 0.1
Cc1ncc2c(n1)C[C@@H]1CC[C@H]2N1S(=O)(=O)c1c(C)noc1C | · | · | -3.1% | · | ·
Cc1ccc(-n2c(/C=C/c3ccco3)nc3ccccc3c2=O)cc1 | · | · | 15.8µM* | · | ·
Cc1ccc(N2C(=O)NC(=O)/C(=C\C=C\c3ccco3)C2=O)cc1 | ? | 7.94µM* | -22.7% | -38.6% | -3.6
NC(N)=N/N=C/c1ccc(N2CCOCC2)cc1 | -0.1% | 7.94µM* | -1.4% | -13.0% | -1.0
O=c1c2ccccc2nc(/C=C/c2ccccc2F)n1-c1ccccc1O | ? | ? | 11.2µM* | 7.9% | -1.4
CN(C)c1ccc(/C=C/[N+](=O)[O-])cc1 | 0.5% | -4.0% | 1.9% | 0.0% | 97.2*
CCOC(=O)C1(c2ccccc2)CCN(CCC(=O)Nc2cccc(Br)c2)CC1 | -1.0% | -5.7% | 20µM* | -69.3% | -0.2
